In PubChem BioAssay AID1159580 (chemical genetic matrix, 2015):
Values joined by “and” are separate entries in the source; they are usually repeats but may differ in a detail not shown here. Equal entries are not always repeated. The campaign covered roughly 5,500 compounds. About 2,000 (36%) were called active. Not shown: some 18% with an inconclusive outcome. No stated cut-off is given here; in the data, active means normalized growth mostly below about 0.91 (no sharp cut-off); inconclusive means no clear call, values can overlap the other calls; inactive means mostly above about 0.92. This is one part of the list.

Assay: chemical genetic growth profiling, strain panel (AID 1159580);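 further: tested at 20 µM; growth read once vehicle control cultures reached saturation at 30 °C; 1 = growth at the plate median or of vehicle wells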
Settings: S. cerevisiae deletion strains, growth OD

Measured: normalized growth

CC(=O)OCC(=O)[C@@]12OC(C)(C)O[C@@H]1CC1C3C[C@H](F)C4=CC(=O)C=C[C@]4(C)[C@@]3(F)[C@@H](O)C[C@@]12C (some centres not stated)
inactive: locus YAL013W, strain DEP1, stronger effect = lower value 1 | locus YAL021C, strain ccr4, stronger effect = lower value 1.01 | locus YAL026C, strain drs2, stronger effect = lower value 1.02 | locus YAL030W, strain snc1, stronger effect = lower value 1.02 | locus YBL061C, strain skt5, stronger effect = lower value 1.03 | locus YBR009C, strain hhf1, stronger effect = lower value 1.01 | locus YBR021W, strain FUR4, stronger effect = lower value 0.996 | locus YBR023C, strain chs3, stronger effect = lower value 1.03 | locus YBR171W, strain sec66, stronger effect = lower value 1.03 | locus YBR229C, strain ROT2, stronger effect = lower value 1.01 | locus YBR231C, strain swc5, stronger effect = lower value 0.989 | locus YBR279W, strain paf1, stronger effect = lower value 1.03 | locus YCL011C, strain gbp2, stronger effect = lower value 1.04 | locus YCL016C, strain dcc1, stronger effect = lower value 1.03 | locus YCL029C, strain bik1, stronger effect = lower value 1.01 | locus YCL061C, strain MRC1, stronger effect = lower value 1.01 | locus YCL069W, strain vba3, stronger effect = lower value 1.02 | locus YCR088W, strain abp1, stronger effect = lower value 1.02 | locus YDL005C, strain med2, stronger effect = lower value 1.03 | locus YDL035C, strain GPR1, stronger effect = lower value 0.99 | locus YDL040C, strain nat1, stronger effect = lower value 1.02 | locus YDL074C, strain BRE1, stronger effect = lower value 1.01 | locus YDL101C, strain DUN1, stronger effect = lower value 1.01 | locus YDL134C, strain PPH21, stronger effect = lower value 0.99 | locus YDL185W, strain tfp1, stronger effect = lower value 1.02 | locus YDL192W, strain arf1, stronger effect = lower value 1.02 | locus YDR001C, strain nth1, stronger effect = lower value 1.02 | locus YDR069C, strain doa4, stronger effect = lower value 0.998 | locus YDR101C, strain arx1, stronger effect = lower value 0.965 | locus YDR137W, strain rgp1, stronger effect = lower value 1.03 | locus YDR150W, strain NUM1, stronger effect = lower value 1.01 | locus YDR159W, strain sac3, stronger effect = lower value 0.989 | locus YDR162C, strain NBP2, stronger effect = lower value 0.989 | locus YDR195W, strain ref2 0.999 | locus YDR297W, strain sur2, stronger effect = lower value 1.02 | locus YDR318W, strain mcm21, stronger effect = lower value 1.02 | locus YDR334W, strain swr1, stronger effect = lower value 1.02 | locus YDR335W, strain msn5, stronger effect = lower value 1.03 | locus YDR388W, stronger effect = lower value 1.01 | locus YDR392W, strain spt3, stronger effect = lower value 0.981 | locus YDR502C, strain sam2, stronger effect = lower value 1 | locus YEL003W, strain gim4, stronger effect = lower value 1.02 | locus YEL037C, strain rad23, stronger effect = lower value 1.02 | locus YEL061C, strain CIN8 (second series), stronger effect = lower value 1.02 | locus YEL061C, strain CIN8, stronger effect = lower value 1.01 | locus YER015W, strain faa2, stronger effect = lower value 1.02 | locus YER016W, strain bim1, stronger effect = lower value 1.01 | locus YER110C, stronger effect = lower value 1.02 | locus YER111C, strain swi4, stronger effect = lower value 1.04 | locus YER155C, strain BEM2 (second series), stronger effect = lower value 0.995 | locus YER155C, strain BEM2, stronger effect = lower value 1.01 | locus YER167W, strain BCK2, stronger effect = lower value 0.996 | locus YFR010W, strain ubp6, stronger effect = lower value 1.01 | locus YGL078C, strain dbp3, stronger effect = lower value 1.02 | locus YGL086W, strain mad1, stronger effect = lower value 0.992 | locus YGL167C, strain pmr1, stronger effect = lower value 1.02 | locus YGL173C, strain kem1, stronger effect = lower value 1.02 | locus YGL227W, strain vid30, stronger effect = lower value 1.03 | locus YGL240W, strain doc1, stronger effect = lower value 1.01 | locus YGL248W, strain PDE1, stronger effect = lower value 1.01 | locus YGL253W, strain hxk2, stronger effect = lower value 1.01 | locus YGR135W, strain pre9, stronger effect = lower value 1.07 | locus YGR252W, strain gcn5, stronger effect = lower value 1.1 | locus YHR013C, strain ard1, stronger effect = lower value 1.04 | locus YHR027C, strain rpn1, stronger effect = lower value 1.02 | locus YHR030C, strain SLT2, stronger effect = lower value 0.995 and 0.988 | locus YHR079C, strain IRE1 (second series), stronger effect = lower value 1.01 | locus YHR079C, strain IRE1, stronger effect = lower value 1 | locus YHR094C, strain hxt1, stronger effect = lower value 1.02 | locus YHR129C, strain ARP1, stronger effect = lower value 1.01 | locus YHR142W, strain chs7, stronger effect = lower value 1.04 | locus YHR200W, strain rpn10, stronger effect = lower value 1.01 | locus YIL066C, strain RNR3, stronger effect = lower value 1 | locus YIL073C, strain SPO22, stronger effect = lower value 1.02 | locus YIL125W, strain kgd1, stronger effect = lower value 1 | locus YIR030C, strain dcg1, stronger effect = lower value 1.03 | locus YJL092W, strain hpr5, stronger effect = lower value 1.03 | locus YJL095W, strain BCK1 (second series), stronger effect = lower value 1.02 | locus YJL095W, strain BCK1, stronger effect = lower value 1.03 and 0.999 | locus YJL115W, strain asf1, stronger effect = lower value 1.01 | locus YJL129C, strain trk1, stronger effect = lower value 1.03 | locus YJL134W, strain LCB3, stronger effect = lower value 1.01 | locus YJL154C, strain vps35, stronger effect = lower value 1.02 | locus YJL164C, strain tpk1, stronger effect = lower value 1.02 | locus YJL166W, strain qcr8, stronger effect = lower value 1.04 | locus YJL168C, strain set2, stronger effect = lower value 1.02 | locus YJL187C, strain SWE1 (second series), stronger effect = lower value 1.01 | locus YJL187C, strain SWE1, stronger effect = lower value 1.02 | locus YJR043C, strain POL32, stronger effect = lower value 0.999 | locus YJR066W, strain TOR1, stronger effect = lower value 0.937 | locus YJR075W, strain HOC1, stronger effect = lower value 1 | locus YKL009W, strain mrt4, stronger effect = lower value 1.01 | locus YKL068W, stronger effect = lower value 1.01 | locus YKL085W, strain MDH1 (second series), stronger effect = lower value 1.01 | locus YKL085W, strain MDH1, stronger effect = lower value 1.01 | locus YKL160W, strain elf1, stronger effect = lower value 1.05 | locus YKR001C, strain vps1, stronger effect = lower value 1 | locus YKR026C, strain gcn3, stronger effect = lower value 1.02 | locus YKR091W, strain srl3, stronger effect = lower value 1.02 | locus YLL001W, strain dnm1, stronger effect = lower value 1.03 | locus YLL026W, stronger effect = lower value 1.02 | locus YLL041C, strain sdh2, stronger effect = lower value 1.01 | locus YLR027C, strain aat2, stronger effect = lower value 1.01 | locus YLR039C, strain RIC1, stronger effect = lower value 1.06 | locus YLR058C, strain SHM2, stronger effect = lower value 1.01 | locus YLR102C, strain apc9, stronger effect = lower value 1.01 | locus YLR113W, strain HOG1, stronger effect = lower value 1.02 | locus YLR221C, strain rsa3, stronger effect = lower value 1.03 | locus YLR258W, strain gsy2, stronger effect = lower value 1.04 | locus YLR262C, strain YPT6 (second series), stronger effect = lower value 1.04 | locus YLR262C, strain YPT6, stronger effect = lower value 0.987 | locus YLR268W, strain sec22, stronger effect = lower value 1.01 | locus YLR320W, strain mms22, stronger effect = lower value 1.06 | locus YLR330W, strain CHS5, stronger effect = lower value 1.01 | locus YLR342W, strain FKS1 (second series), stronger effect = lower value 1.03 | locus YLR342W, strain FKS1, stronger effect = lower value 1.03 | locus YLR357W, strain rsc2, stronger effect = lower value 1.01 | locus YLR370C, strain arc18, stronger effect = lower value 1.03 | locus YLR371W, strain rom2, stronger effect = lower value 1.01 | locus YLR384C, strain iki3, stronger effect = lower value 1.03 | locus YLR418C, strain cdc73, stronger effect = lower value 1.03 | locus YML016C, strain PPZ1, stronger effect = lower value 1 | locus YML032C, strain rad52, stronger effect = lower value 0.996 | locus YML120C, strain ndi1, stronger effect = lower value 1.04 | locus YML124C, strain tub3, stronger effect = lower value 1.03 | locus YMR058W, strain fet3, stronger effect = lower value 1.01 | locus YMR078C, strain ctf18, stronger effect = lower value 1.01 | locus YMR125W, strain sto1, stronger effect = lower value 1.03 | locus YMR129W, stronger effect = lower value 1.02 | locus YMR205C, strain PFK2, stronger effect = lower value 1.05 | locus YMR223W, strain ubp8, stronger effect = lower value 1.05 | locus YMR231W, strain pep5, stronger effect = lower value 1.02 | locus YMR307W, strain GAS1, stronger effect = lower value 1.04 | locus YNL067W, strain RPL9B, stronger effect = lower value 0.995 | locus YNL071W, strain lat1, stronger effect = lower value 1.03 | locus YNL153C, strain GIM3, stronger effect = lower value 1.01 | locus YNL183C, strain NPR1, stronger effect = lower value 0.945 | locus YNL209W, strain ssb2, stronger effect = lower value 1.03 | locus YNL233W, strain BNI4, stronger effect = lower value 1.01 | locus YNL248C, strain rpa49, stronger effect = lower value 1.02 | locus YNL250W, strain rad50, stronger effect = lower value 1.03 | locus YNL271C, strain bni1, stronger effect = lower value 1.04 | locus YNL298W, strain CLA4, stronger effect = lower value 1.04 | locus YNL307C, strain MCK1, stronger effect = lower value 1.02 | locus YNL322C, strain KRE1 (second series), stronger effect = lower value 1.04 | locus YNR049C, strain mso1, stronger effect = lower value 1.02 | locus YNR052C, strain pop2, stronger effect = lower value 1.01 | locus YOL006C, strain TOP1, stronger effect = lower value 1.03 | locus YOL012C, strain htz1 2.14 | locus YOL147C, strain pex11, stronger effect = lower value 1.02 | locus YOR001W, strain rrp6, stronger effect = lower value 1 | locus YOR061W, strain CKA2, stronger effect = lower value 1.01 | locus YOR069W, strain VPS5, stronger effect = lower value 1.01 | locus YOR070C, strain gyp1, stronger effect = lower value 1.03 | locus YOR080W, strain dia2, stronger effect = lower value 1.02 | locus YOR083W, strain WHI5, stronger effect = lower value 1.04 | locus YOR106W, strain vam3, stronger effect = lower value 1.05 | locus YOR136W, strain idh2, stronger effect = lower value 1.01 | locus YOR144C, strain elg1, stronger effect = lower value 1 | locus YOR184W, strain ser1, stronger effect = lower value 1.01 | locus YOR231W, strain MKK1, stronger effect = lower value 0.999 | locus YOR265W, strain rbl2, stronger effect = lower value 1.02 | locus YOR270C, strain vph1, stronger effect = lower value 1.03 | locus YOR290C, strain snf2, stronger effect = lower value 0.982 | locus YOR316C, strain cot1, stronger effect = lower value 1.01 | locus YPL051W, strain arl3, stronger effect = lower value 1.02 | locus YPL055C, strain LGE1, stronger effect = lower value 1.01 | locus YPL078C, strain atp4, stronger effect = lower value 1.04 | locus YPL106C, strain sse1, stronger effect = lower value 1 | locus YPL240C, strain hsp82, stronger effect = lower value 1.01 | locus YPL241C, strain CIN2, stronger effect = lower value 0.999 | locus YPL256C, strain CLN2, stronger effect = lower value 0.974 | locus YPR119W, strain clb2, stronger effect = lower value 1.01 | locus YPR141C, strain kar3, stronger effect = lower value 1.02 | locus YPR163C, strain tif3, stronger effect = lower value 1.02 | locus YPR167C, strain met16, stronger effect = lower value 1.02 | strain wtn01, stronger effect = lower value 1.02
